# Measurements: PubChem BioAssay (NCI)
# Compounds without any hit were thinned out: in the full panel of roughly 83,000, 20% have a hit.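 Values shown are percent growth following 48 h exposure of cells in 96-well plates to a single concentration of compound; below 10 was considered active.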 Activity calls are given as the source filed them.
# Tested on: NCI-H522 lung
# Assay: NCI-60 one-dose screen, 48 h (100 = growth as untreated, 0 = no growth, -100 = all killed)
# Conditions: 10 µM unless noted
row,SMILES,growth
1,O=C1c2cccc3cccc(c23)C(=O)N1N1C(=O)c2cccc3c(N4CCOCC4)ccc(c23)C1=O,102% (inactive)
2,CCO/C=N/C1=C(C#N)C(c2ccc(OC)cc2)c2sc3c(F)cccc3c2O1 (stereo not given),0.128% (active)
3,Cc1ccc(CNc2ccc(Cl)cc2NCc2ccc(C)c(O)c2)cc1O,12.5% (inactive)
4,O=C(c1ccc(-c2nc(CSc3nc4ccccc4s3)no2)cc1)N1CCSCC1,19.7% (inactive)
5,C/C(=C(/c1ccc(Cl)cc1)c1ccc(OCCN2CCCC2)cc1)c1ccc(Cl)cc1,88.8% (inactive)
6,CC[C@]12C=CCN3CC[C@@]4(c5cc(NC(=O)CCC(=O)OCc6cn(Cc7ccc(F)cc7)nn6)c(OC)cc5N(C)[C@H]4[C@@](O)(C(=O)OC)[C@@H]1OC(C)=O)[C@@H]32,98.5% (inactive)
7,C=C(C)[C@@H]1CC[C@]2(C(=O)O)CC[C@]3(C)[C@H](CC[C@@H]4[C@@]5(C)C[C@@H](Cc6cn(CCO[C@@H]7O[C@H](COC(C)=O)[C@H](OC(C)=O)[C@H](OC(C)=O)[C@H]7OC(C)=O)nn6)[C@H](O)C(C)(C)[C@@H]5CC[C@]43C)[C@@H]12,64.1% (inactive)
8,C=CCn1c(SCC(=O)Nc2ccc(C(=O)/C=C/c3ccc(Cl)cc3)cc2)nnc1-c1cc(-c2ccc(S(N)(=O)=O)cc2)nc2ccccc12,98.3% (inactive)
9,CCOC(=O)C1=NN(c2ccccc2)C(=O)/C1=C\N1C(=O)CC(=O)NC1=S,88.8% (inactive)
10,CC12CCC3c4ccccc4CCC3(CO1)C2 (stereo not given),94.6% (inactive)
11,O=C1CC(N2C(=O)/C(=C/C(Cl)=C\c3ccc([N+](=O)[O-])cc3)SC2=S)C(=O)N1c1ccc(Cl)cc1 (stereo not given),-26.4% (active)
12,CC1(C)c2[nH]c3ccccc3c2C[C@]2(C)[C@H]3CC=C4[C@@H]5C[C@@](C)(C(N)=O)CC[C@]5(C)CC[C@@]4(C)[C@]3(C)CC[C@@H]12,52.5% (inactive)
13,CCCCCOc1ccc(C(=O)/C(Br)=C/C(=O)O)cc1,89.2% (inactive)
14,CC(C)N1CCN(Cc2ccc3c(NNC(=O)c4ccccc4)nc4cc(F)ccc4n23)CC1,22.8% (inactive)
15,N#Cc1cccc(NC(=O)c2oc3ccccc3c2-c2cnn(-c3ccccc3)c2)c1,59% [50 µM] (inactive)
16,Cc1cccc(N2CCN(CC(O)COc3ccc(Cl)cc3)CC2)c1 (stereo not given),94.1% (inactive)
17,CCOC(=O)c1c(C)nc2c(c1N)CC(=O)N2Cc1cc(F)cc(Cl)c1,66.8% (inactive)
18,C[C@@H]1CCC[C@H]1CC(N)C(=O)O (stereo not given in full),105% (inactive)
19,O=CC1(C2(C=O)c3ccccc3-c3ccccc32)c2ccccc2-c2ccccc21,-84.5% (active)
20,O=C1Nc2ccc(I)cc2C1=O,93.4% (inactive)

row,SMILES,growth
1,CN1CCN(c2ccc(NC(=O)c3nc4ccc5[nH]ncc5c4c4c3CCCC4)cc2C(F)(F)F)CC1,76.7% (inactive)
2,CN(C)C1CCN(Cc2ccc(NC(=O)c3cncc(C#Cc4cnc(N)c5ncccc45)c3)cc2C(F)(F)F)CC1,84.9% (inactive)
3,COc1ccc(C/C(C)=C(/c2ccc(OCCN3CCCCC3)cc2)c2ccc(OC(=O)NCc3ccccc3)cc2)cc1,-80.9% (active)
4,COc1ccccc1NC(=O)Cn1cc(CN2CCN(c3ccnc4cc(Cl)ccc34)CC2)nn1,86.8% (inactive)
5,N=C(N)c1ccc(-c2ccc(-c3ccc(F)cc3)o2)o1,37.4% (inactive)
6,CN1C(=O)/C(=C/c2ccc(C(=O)Nc3ncc(Cc4ccc(Cl)cc4)s3)cc2)SC1=S,36.4% (inactive)
7,CCCCCC(=O)OCC(=O)O[C@@H]1C[C@]2(C(C)C)O[C@@]1(C)[C@@H]1CC[C@@H](C)[C@H]1[C@@H]2OC(=O)/C=C/c1ccccc1,55.9% (inactive)
8,CC(=O)N(N=Nc1ccccc1)c1cccc2ccccc12,75.1% (inactive)
9,COc1ccc(/C=C2\C(=O)N=C3N2NC(c2cc(Br)ccc2O)C=C(C)N3c2ccccc2)cc1 (stereo not given),95.1% (inactive)
10,CC(C)(C)[Si](C)(C)O[C@H]1C(=O)C=CN2CC=C[C@@H]12,91.7% [100 µM] (inactive)
11,C=C1C(=O)O[C@H]2[C@H]1CC/C(COC(=O)CSCCSCC(=O)OC/C1=C/CC[C@@]3(C)O[C@H]3[C@H]3OC(=O)C(=C)[C@@H]3CC1)=C\CC[C@@]1(C)O[C@@H]21,-76.2% (active)
12,Brc1ccc2[nH]cc(-c3nonc3-c3c[nH]c4ccccc34)c2c1,13.6% (inactive)
13,COc1cccc(NC(=O)Cn2cc(CN3CCN(c4ccnc5cc(Cl)ccc45)CC3)nn2)c1,80.6% (inactive)
14,CCOc1ccc(NC(=O)CSc2oc(-c3ccccc3)nc2S(=O)(=O)c2ccc(F)cc2)cc1,67.8% (inactive)
15,O=C1Nc2ccc(Br)cc2/C1=N/c1n[nH]c(=S)s1,93.4% (inactive)
16,COc1ccc(C(=O)C2C(c3ccc(OC)cc3)CN(C)C23C(=O)Nc2ccccc23)cc1 (stereo not given),76.4% (inactive)
17,Cc1noc(C)c1C(=O)OCc1coc2ccccc2c1=O,-15.4% (active)
18,C[C@]12CC[C@@H]3c4ccc(O)c([N+](=O)[O-])c4CC[C@H]3[C@@H]1CCC2=O,85.8% (inactive)
19,COc1cccc([C@H]2c3[nH]c4ccccc4c3C[C@H]3C(=O)N(CCCCCCC(=O)NO)CC(=O)N23)c1,25.6% (inactive)
20,CO/N=C(/C)c1ccc(NC(=O)CSc2nnc(-c3ccncc3)n2-c2ccccc2)cc1,-8.08% (active)
